# Measured values as given in PubChem BioAssay (NCI).
# The panel holds about 83,000 compounds, 20% with a hit somewhere; the sample as a whole holds those more often.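 Growth was measured after 48 h exposure to one concentration of compound in 96-well plates. Values under 10 count as active.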 A number with no mark means an inactive call. Activity calls are given as the source filed them.
# What was measured:
# Assay in all cases: NCI-60 one-dose screen, 48 h (100 = growth as untreated, 0 = no growth, -100 = all killed)
# SK-MEL-2 melanoma = conditions: 10 µM unless noted
# EKVX NSCLC = conditions: 10 µM unless noted
# SN12C renal = conditions: 10 µM unless noted
# UO-31 renal = conditions: 10 µM unless noted
# TK-10 renal = conditions: 10 µM unless noted
# ACHN renal = conditions: 10 µM unless noted
# A498 renal = conditions: 10 µM unless noted
# CCRF-CEM leukemia = conditions: 10 µM unless noted
# MOLT-4 leukemia = conditions: 10 µM unless noted
# SR leukemia = conditions: 10 µM unless noted
# RPMI-8226 leukemia = conditions: 10 µM unless noted
# OVCAR-8 ovarian = conditions: 10 µM unless noted
# OVCAR-5 ovarian = conditions: 10 µM unless noted
# OVCAR-4 ovarian = conditions: 10 µM unless noted
# SK-OV-3 ovarian = conditions: 10 µM unless noted
# IGROV1 ovarian = conditions: 10 µM unless noted
# OVCAR-3 ovarian = conditions: 10 µM unless noted
# HS 578T breast = conditions: 10 µM unless noted
# NCI/ADR-RES ovarian = conditions: 10 µM unless noted
# CAKI-1 renal = conditions: 10 µM
SMILES,growth (SK-MEL-2 melanoma),growth (EKVX NSCLC),growth (SN12C renal),growth (UO-31 renal),growth (TK-10 renal),growth (ACHN renal),growth (A498 renal),growth (CCRF-CEM leukemia),growth (MOLT-4 leukemia),growth (SR leukemia),growth (RPMI-8226 leukemia),growth (OVCAR-8 ovarian),growth (OVCAR-5 ovarian),growth (OVCAR-4 ovarian),growth (SK-OV-3 ovarian),growth (IGROV1 ovarian),growth (OVCAR-3 ovarian),growth (HS 578T breast),growth (NCI/ADR-RES ovarian),growth (CAKI-1 renal)
Cc1cc(O)c(=O)cc2c1C[C@H]1CC(C)(C)/C=C/C[C@]3(C)Oc4cc(=O)c(O)cc(C)c4C[C@H]3C[C@H](O)[C@@]1(C)O2,-27.1% (active),3.91% (active),6.41% (active),-15.8% (active),-1.4% (active),-3.47% (active),-7.88% (active),4.82% (active),2.51% (active),4.18% (active),-0.673% (active),2.98% (active),26.9%,9.74% (active),-14.3% (active),6.73% (active),14.5%,18.7%,1.38% (active),–
C/C=C/[C@@H]1C=C[C@@H]2C[C@H](C)CC[C@H]2[C@]1(C)/C(O)=C1/C(=O)[C@H](CO)N(C)C1=O,79.2%,55.6%,45.8%,56.2%,67.7%,73.7%,43.5%,40.4%,60.6%,59.2%,36.5%,43.4%,118%,70.5%,75%,57.3%,49.1%,67.9%,6.87% (active),–
CC1=CC(=O)CC(C)(C)[C@@]1(O)/C=C/C(C)=C\C(=O)O,-52.4% (active),-29.6% (active),-15.1% (active),-31.6% (active),-25.5% (active),-7.21% (active),-72.7% (active),0.0714% (active),-9.99% (active),0.555% (active),-28.4% (active),-11.9% (active),-25% (active),-15.9% (active),-22% (active),-12.5% (active),-19.5% (active),-8.17% (active),-15.6% (active),–
CS(=O)c1nccc(-c2c(-c3ccc(F)c(OCCc4ccc(F)cc4)c3)nc3sccn23)n1 (stereo not given),–,36.1%,93.4%,-45.1% (active),107%,37.7%,82.2%,14.5%,9.78% (active),-8.59% (active),18%,66.6%,103%,82.1%,105%,-40.4% (active),–,88.7%,105%,47.3%
C=C1C(=O)O[C@@H]2C[C@@H](C)/C=C\C(=O)[C@](C)(OC(C)=O)C[C@H](OC(=O)/C(C)=C\C)[C@@H]12,-15.9% (active),5.52% (active),–,-88.6% (active),-61% (active),-75.5% (active),38.8%,-17% (active),2.13% (active),3.84% (active),-12.6% (active),-16.1% (active),-29.5% (active),18.2%,80.7%,-19.7% (active),-23.3% (active),19.1%,10.5%,-11.1% (active)
COc1cc2oc(-c3cccc(NC(=O)c4cc(NC(=O)[C@H](C)NC(=O)OC(C)(C)C)ccc4C)c3)cc(=O)c2c(OC)c1OC,–,85.4%,69.5%,36.3%,89.1%,61.9%,61.9%,62.4%,51.5%,25.1%,45%,42.6%,110%,63.9%,115%,60.6%,–,38.2%,87.3%,53%
CSc1nccc(-c2c(-c3ccc(F)c(OCc4ccc(F)cc4)c3)nc3sccn23)n1,–,89.8%,74%,53.7%,70%,43.8%,46.5%,81.8%,45.1%,73.4%,53.2%,84.4%,95.4%,61.8%,71.4%,55.8%,–,88.2%,73.6%,68%
